Test results reported in PubChem BioAssay AID1443 (Sanford-Burnham Center for Chemical Genomics, 2008).
Hit rate of the full screen: of about 220,000 compounds, about 880 (0.4%) were called active.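 How the source made its calls: active means cell killing above 50% in the first pass at 4 µM, then a duplicate retest at 5 µM averaging 50% or more; inactive means the rest.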 Only a selection was taken, and actives are over-represented in it overall.

Test: compounds killing PPC-1 cancer cells with TRAIL present, primary screen, TRAIL potentiator project, ATPLite luminescence, uHTS (AID 1443);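 further: plate controls were cells with TRAIL plus DMSO for no effect and medium-only wells lacking cells for full effect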
Conditions: PPC-1 cells + TRAIL, ATPLite viability luminescence, stronger effect = higher value; at 4 µM unless noted
For `COc1cccc(-c2cc(C(=O)N/N=C/c3ccc(OC)c(COC(C)=O)c3)c3ccccc3n2)c1`, the cell killing (% activity) was 4.5% (inactive).
With `COc1cccc(C(=O)n2ccc(-c3cccs3)n2)c1` the cell killing (% activity) was -11.4% (inactive).
With `COc1ccc(C(=O)/C=C/Nc2ccccn2)cc1` the cell killing (% activity) was 74.5% [at 5 µM] (active).
With `Cc1nc2cc3c(cc2s1)OCO3` the cell killing (% activity) was 9% (inactive).
For `CCC(C)N1C(=S)SC(C)(C)C1N(O)C(=O)NC1CCCCC1` (stereo unspecified), the cell killing (% activity) was 13.9% (inactive).
In the case of `CCOC(=O)CSc1nnc(-c2ccc([N+](=O)[O-])cc2)o1`, the cell killing (% activity) is reported as 7.7% (inactive).
With `Cc1ccnc(NC(=O)Cn2ccc([N+](=O)[O-])n2)c1` the cell killing (% activity) was -4.4% (inactive).
With `COc1ccccc1NC(=O)CCSc1nnc(-c2ccc(O)cc2)o1` the cell killing (% activity) was -2.2% (inactive).
With `O=C(NNC(=O)c1ccc(Cl)cc1Cl)c1cccs1` the cell killing (% activity) was 35.4% (inactive).
For `COc1ccc(C2=NOC3(CC(=O)N(c4ccc(C)cc4)C3=O)C2)cc1` (stereo unspecified), the cell killing (% activity) was 12.3% (inactive).
With `CN1CCN(CC#CCC2(O)c3ccccc3-c3ccccc32)CC1` the cell killing (% activity) was 1.7% (inactive).
With `COc1ccc(-c2noc(-c3ccc(C)cc3)n2)cc1` the cell killing (% activity) was 25.4% (inactive).
With `CC(C)CNC(=S)Nc1ccc(F)cc1` the cell killing (% activity) was 31.5% (inactive).
In the case of `COc1ccc(Cn2c(O)c(/C=C3/C=CC=N3)c(=O)[nH]c2=O)cc1`, the cell killing (% activity) is reported as 5.9% (inactive).
With `O=C(/C=C\c1cn(-c2ccccc2)nc1-c1cccs1)N1CCOCC1` the cell killing (% activity) was 5.8% (inactive).
In the case of `CC(C(=O)Nc1ccc(F)c(F)c1F)N1CCCCCC1` (stereo unspecified), the cell killing (% activity) is reported as 30.5% (inactive).
In the case of `CCCCCC(O)c1cccc(OCc2ccc3ccccc3n2)c1` (stereo unspecified), the cell killing (% activity) is reported as 10.7% (inactive).
With `COc1ccc(-c2cn3ccc(C)cc3n2)cc1` the cell killing (% activity) was 89% [at 5 µM] (active).
For `CCOc1ccc(/C=N/Nc2nncc(-c3ccccc3)n2)cc1OC`, the cell killing (% activity) was -7.3% (inactive).
For `O=c1oc(-c2ccccc2NS(=O)(=O)c2ccc(Cl)cc2)nc2ccccc12`, the cell killing (% activity) was -12.7% (inactive).
For `Cc1ccc(-n2[nH]c(C)c(/C=N/NC(=O)c3cccc([N+](=O)[O-])c3)c2=O)cc1C`, the cell killing (% activity) was 60.3% (active).
For `Cc1cc(=O)oc2c(C(=O)c3ccccc3)c(OCC(N)=O)ccc12`, the cell killing (% activity) was 6.8% (inactive).
With `COc1cccc(CNC(=O)CCC2CCCN(C(=O)c3cc(C)[nH]n3)C2)c1` (stereo unspecified) the cell killing (% activity) was 12.1% (inactive).
With `Brc1ccc2nc(N3CCCC3)sc2c1` the cell killing (% activity) was -2.5% (inactive).
With `Cc1[nH]n(-c2ccccc2)c(=O)c1/C=N/NC(=O)c1ccoc1C` the cell killing (% activity) was 29.6% (inactive).
For `O=C(N/N=C/c1cc([N+](=O)[O-])ccc1O)/C(=C\c1cccs1)NC(=O)c1ccccc1`, the cell killing (% activity) was 8.1% (inactive).
In the case of `O=C1CSC(c2ccccc2)N1c1nc(-c2ccc(Cl)cc2Cl)cs1` (stereo unspecified), the cell killing (% activity) is reported as 27.7% (inactive).
In the case of `COc1ccc(CNC(=O)C(Cc2ccccc2)n2cccc2)cc1` (stereo unspecified), the cell killing (% activity) is reported as -1.5% (inactive).
In the case of `CC(=O)c1sc(NC(=O)c2ccc(C)cc2)nc1C`, the cell killing (% activity) is reported as 56.3% [at 5 µM] (active).
With `Cc1ccc(SCC(=O)c2sc(-c3ccccc3)nc2C)cc1` the cell killing (% activity) was 8.5% (inactive).
With `S=c1[nH]nc(/C=C/c2ccccc2)o1` the cell killing (% activity) was -2.3% (inactive).
With `CCCCSc1nnc2c(n1)OC=Nc1ccccc1-2` the cell killing (% activity) was 11.9% (inactive).
With `CCN(CC)C(=O)CS(=O)CC(=O)Nc1cc(OCCOC)c(Cl)cc1Cl` (stereo unspecified) the cell killing (% activity) was 3.5% (inactive).
With `Cn1c(=NC(=O)c2cnccn2)sc2ccccc21` the cell killing (% activity) was 53.2% [at 5 µM] (active).
With `COc1ccc(CCNC2=CC(=O)CC(C)(C)C2)cc1` the cell killing (% activity) was 14.5% (inactive).
In the case of `Cc1cc(C)c(C)c(S(=O)(=O)N[C@@H](C)C(=O)OC(C)C(=O)NC(N)=O)c1C` (stereo partly specified), the cell killing (% activity) is reported as 18.2% (inactive).
In the case of `CN1c2ccccc2-c2nc3ccccc3n2C1c1ccco1` (stereo unspecified), the cell killing (% activity) is reported as 12% (inactive).
With `COc1cc(C2C(N3C(=O)c4ccccc4C3=O)C(=O)N2c2ccc(C)c(C)c2)cc(OC)c1OC` (stereo unspecified) the cell killing (% activity) was 0.4% (inactive).
For `Fc1ccccc1Cn1cnc(NC(=S)NCCc2ccccc2)n1`, the cell killing (% activity) was 23.7% (inactive).
In the case of `Cn1c(=NC(=O)CSCC(=O)N2CCOCC2)sc2ccccc21`, the cell killing (% activity) is reported as 11.5% (inactive).
In the case of `N=c1n(CCc2ccccc2)c2ccccc2n1Cc1ccccc1F`, the cell killing (% activity) is reported as 53.1% (active).
With `CC(NC(=O)CCC(=O)N1CCN(S(=O)(=O)c2ccc(Cl)cc2)CC1)c1ccccc1` (stereo unspecified) the cell killing (% activity) was 16.9% (inactive).
With `O=C(Nc1nc2ccccc2s1)c1ccc2c(c1)OCO2` the cell killing (% activity) was 61.1% (active).
For `CCCCCCCNc1nc(Cl)nc(NCCO)n1`, the cell killing (% activity) was 17.1% (inactive).
In the case of `COc1ccc(NC(=O)C2CCC(CNc3c(N4CCCCC4)c(=O)c3=O)CC2)c(OC)c1` (stereo unspecified), the cell killing (% activity) is reported as -39.4% (inactive).
In the case of `O=C(COC(=O)c1ccc(Cl)nc1)NCc1ccc2c(c1)OCO2`, the cell killing (% activity) is reported as -2.9% (inactive).
In the case of `Cc1ccc2nsnc2c1S(=O)(=O)N1CCCC1C(=O)O` (stereo unspecified), the cell killing (% activity) is reported as 13.9% (inactive).
With `O=C(NCc1ccccn1)c1cc(-c2ccccc2Cl)on1` the cell killing (% activity) was 24.5% (inactive).
For `Cc1cccc(NC(=O)C2CC(=O)OC23CCCC3)c1` (stereo unspecified), the cell killing (% activity) was -2.2% (inactive).
With `CC1CC(=S)Nc2ccccc2N1Cc1ccccc1` (stereo unspecified) the cell killing (% activity) was 16% (inactive).
In the case of `COc1cc(/C=N/NC(=O)c2ccccc2)ccc1OS(=O)(=O)c1ccccc1`, the cell killing (% activity) is reported as 21.5% (inactive).
For `COC(=O)c1sc(NC(=S)NC(=O)c2ccc(C)cc2)nc1C`, the cell killing (% activity) was 27.1% (inactive).
In the case of `CCOC(=O)c1sc2nc(C)nc(Nc3ccc(OC)c(OC)c3)c2c1C`, the cell killing (% activity) is reported as -11.6% (inactive).
In the case of `CC(C)(O)C#Cc1ncc(C(F)(F)F)cc1Cl`, the cell killing (% activity) is reported as 3.1% (inactive).
With `Cn1c(-c2ccco2)nc2cc3ccccc3cc21` the cell killing (% activity) was 89.2% [at 5 µM] (active).
In the case of `NS(=O)(=O)c1ccc(NC(=S)Nc2ccc(Br)c(Cl)c2)cc1`, the cell killing (% activity) is reported as 12% (inactive).
With `COCCNc1nc(-c2ccccc2)nc2c1oc1ccccc12` the cell killing (% activity) was 8.8% (inactive).
With `O=C(NN1C(=O)C2C(C1=O)C1C=CC2C12CC2)c1ccccc1Cl` (stereo unspecified) the cell killing (% activity) was 15.1% (inactive).
For `c1c2c(cc3sc(N4CCCCC4)nc13)OCCO2`, the cell killing (% activity) was 65.8% (active).
For `O=C(COC(=O)c1ccc(S(=O)(=O)Nc2ccccc2)cc1)NCC1CCCO1` (stereo unspecified), the cell killing (% activity) was 14.7% (inactive).
In the case of `CCc1ccccc1NC(=O)CSc1nnc(-c2ccncc2)o1`, the cell killing (% activity) is reported as -4.8% (inactive).
For `CCC(C)Cn1c(O)cc2nn(-c3nc4ccccc4s3)c(=O)c-2c1C` (stereo unspecified), the cell killing (% activity) was 56% [at 5 µM] (active).
In the case of `COC(=O)c1ccc(COc2cc([N+](=O)[O-])cc3cccnc23)cc1`, the cell killing (% activity) is reported as -4.2% (inactive).
In the case of `Nc1nc(NCC2CCCO2)nc(Nc2ccccc2F)c1[N+](=O)[O-]` (stereo unspecified), the cell killing (% activity) is reported as 2.1% (inactive).
In the case of `O=C(Cc1cccs1)N/N=C/c1ccc(OCc2ccccc2)cc1`, the cell killing (% activity) is reported as 20% (inactive).
In the case of `CC12C(=O)N(c3ccccc3)C(=O)C1C(c1ccccc1)N1CCCN12` (stereo unspecified), the cell killing (% activity) is reported as 8.2% (inactive).
With `COc1ccccc1N1CCN(C(=O)c2ccc(Cl)c(S(=O)(=O)N3CCCC3)c2)CC1` the cell killing (% activity) was 0.9% (inactive).
In the case of `Cn1c(=NC(=O)CSCC(=O)N2CCCCC2)sc2ccccc21`, the cell killing (% activity) is reported as 21.3% (inactive).
In the case of `O=c1c(-c2ccccc2)cnc2n1CCS2`, the cell killing (% activity) is reported as -3.9% (inactive).
For `O=C(CSc1nnc(-c2ccc([N+](=O)[O-])cc2)o1)Nc1ccccn1`, the cell killing (% activity) was 51% [at 5 µM] (active).
For `CNC(=O)NC(=O)C(OC(=O)c1cccc(S(=O)(=O)N2CCCCC2)c1)c1ccccc1` (stereo unspecified), the cell killing (% activity) was 8.9% (inactive).
In the case of `CC[C@@H](C)[C@@H](C(=O)N1CCN(C(=O)OC(C)(C)C)CC1)n1cc(CCC(=O)O)nn1`, the cell killing (% activity) is reported as 19% (inactive).
With `c1ccc(-c2noc(-c3cccs3)n2)nc1` the cell killing (% activity) was 31.1% (inactive).
In the case of `Cc1cc(-n2cnc(-c3cn(C)nc3C)n2)no1`, the cell killing (% activity) is reported as -10.4% (inactive).
For `CC(=O)c1ccc(NC(=O)C2CC(=O)Nc3nc4ccccc4n32)cc1` (stereo unspecified), the cell killing (% activity) was 27.4% (inactive).
For `COc1cccc(/C=N/NC(=O)c2cccc([N+](=O)[O-])c2)c1OS(=O)(=O)c1ccc(C)cc1`, the cell killing (% activity) was -0.7% (inactive).
With `Cc1n[nH]c(=O)nc1N/N=C/c1cccs1` the cell killing (% activity) was 12.1% (inactive).
With `Cc1cc(NC(=O)CN2CCCC(C)C2)n(-c2nc3ccccc3s2)n1` (stereo unspecified) the cell killing (% activity) was -3.9% (inactive).
For `O=c1c2ccccc2cnn1Cc1n[nH]c(=S)n1-c1ccccc1F`, the cell killing (% activity) was 17.1% (inactive).
In the case of `O=C(c1ccc(F)cc1)n1cc(C(=S)N2CCOCC2)c2ccccc21`, the cell killing (% activity) is reported as 21% (inactive).
In the case of `CCOC(=O)c1cc(C)nc(S(C)(=O)=O)c1C#N`, the cell killing (% activity) is reported as 19.4% (inactive).
In the case of `COc1ccc(-c2noc(-c3cccc(OC)c3OC)n2)cc1OC`, the cell killing (% activity) is reported as 18.8% (inactive).
In the case of `O=C(NCCCN1CCN(c2ccc(F)cc2)CC1)Nc1ccc([N+](=O)[O-])cc1`, the cell killing (% activity) is reported as -6.5% (inactive).
For `COc1ccc(-c2cn3ccsc3n2)cc1`, the cell killing (% activity) was 46.2% (inactive).
In the case of `COc1cccc(NC(=O)CC(c2ccc(OC(C)C)cc2)c2ccccc2OC)c1` (stereo unspecified), the cell killing (% activity) is reported as 22.6% (inactive).
In the case of `CN1C(=O)/C(=C/C=C2\SCCN2C)OC1=S`, the cell killing (% activity) is reported as 7.1% (inactive).
In the case of `O=C(O)/C=C/c1cn(-c2ccccc2)nc1-c1cccs1`, the cell killing (% activity) is reported as 15.1% (inactive).
For `O=C(O)c1ccc(N/N=C/c2cn(-c3ccccc3)nc2-c2cccs2)cc1`, the cell killing (% activity) was 79% [at 5 µM] (active).
In the case of `C=CCN(C(=O)Nc1ccc2c(c1)nc(C)n2C)c1ccccc1`, the cell killing (% activity) is reported as 14.1% (inactive).
For `Clc1ccc(-c2cc(-c3ccccn3)on2)c(Cl)c1`, the cell killing (% activity) was 88% [at 5 µM] (active).
For `O=C(CCl)Nc1cccc(CP(=O)(c2ccccc2)c2ccccc2)c1`, the cell killing (% activity) was -1.1% (inactive).
With `COCc1nnc(NC(=O)c2ccc3c(c2)OCO3)s1` the cell killing (% activity) was 21.9% (inactive).
With `Cc1cc(C)c2c(NC(=O)C3CC3)nn(C)c2n1` the cell killing (% activity) was 0.3% (inactive).
With `CCOC(=O)c1nnn2c1nc(N1CCN(c3ccccc3)CC1)c1ccccc12` the cell killing (% activity) was 3.6% (inactive).
With `Cn1cnc([N+](=O)[O-])c1Sc1n[nH]c(N)n1` the cell killing (% activity) was -16.4% (inactive).
For `C=CCn1c(C)cc(C2=NNC(=NCC)SC2)c1C`, the cell killing (% activity) was 88.8% [at 5 µM] (active).
